# The sample as a whole holds a higher share of hits than the screen did.
# TTR transcr act = TTR transcription activators in neuroblastoma reporter cells, primary screen, cell-based, luminescence, SH-SY5Y, TTR promoter Gaussia luciferase; 100% = recombinant luciferase protein wells; activation, % at 16.7 µM; hit rate 1.3% among 92,000;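 active means activation above the mean of all tested compounds plus 3 SD, cut at about 9.5% in these data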;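 further: cells exposed to compounds for one day before reading; 0% = median of all test compound wells on the plate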
# HuH7 TTR inh = TTR promoter reporter inhibitors in hepatoma cells, counter-screen for TTR transcription activator project, cell-based, luminescence, HuH7 hepatoma. HuH7 TTR promoter-Gaussia luciferase reporter. shares compounds with TTR transcr act. inhibition, % at 16.7 µM. hit rate 4% among 1,100;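 active means average inhibition above the solvent-only control wells' mean plus 3 SD, cut at about 15% in these data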;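 further: 0% = cells with DMSO only and 100% = cells with inhibitor control FD; inhibitors lower well luminescence so higher value means more inhibition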
# TTR act confirm = TTR transcription activators, retest, confirmation, cell-based, luminescence, SH-SY5Y, triplicate. shares compounds with TTR transcr act. activation, % at 16.7 µM. 1,100 tested, under 10 active. SHSY5Y TTR promoter Gaussia luciferase; 100% = purified Lucia enzyme wells, no cells;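 active means mean activation above a set limit taken from the earlier primary screen, cut at about 11% in these data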;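 further: 0% = DMSO-treated cells and 100% = recombinant Lucia luciferase without cells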
# * marks the source's active call; other numbers are inactive results.
SMILES,TTR transcr act,others
COc1cc(/C(C)=N/NC(=O)Cc2c(C)[nH][nH]c2=O)ccc1O,14*,HuH7 TTR inh=-5;TTR act confirm=0
COC(=O)[C@]12C[C@H](CC(=O)NCc3ccc(OC)c(OC)c3)C(=O)N(Cc3ccco3)C1=C[C@H](C1CCCC1)O[C@@H]2C,0,
Cc1nc(NCCCn2ccnc2)c2oc3ccccc3c2n1,49*,HuH7 TTR inh=-1;TTR act confirm=1
CCc1nc2c(OCc3ccc(C(F)(F)F)cc3)cccn2c1N(C)C(=O)C(C)C,1,
C#CCOCCOCCOCCNc1nc(N2CCN(C(=O)Cn3cc(CCCCN)nn3)CC2)nc(N2CCN(C(=O)[C@H]([C@@H](C)CC)n3cc(CCCN=C(N)N)nn3)CC2)n1,-1,
O=C(c1ccccc1)c1ccc(C(=O)N2CCOCC2)cc1,7,
O=C(NCC1CC1)c1ccc(Nc2nc3ccc(Br)cc3[nH]2)cc1,34*,HuH7 TTR inh=1;TTR act confirm=-1
CCOC(=O)Cc1csc(Nc2ccc(Cl)cc2)n1,-1,
C[C@H](CO)N1C[C@H](C)[C@@H](CN(C)C(=O)NC2CCCCC2)OCc2cn(nn2)CCCC1=O,0,
O=C(Nc1ccc(Br)c(C(F)(F)F)c1)[C@@H]1CC=C[C@@H]2CCN(CC3CC3)C(=O)[C@@H]21,-1,
Cc1cccc(N2CCN(C(=O)Cn3cccc3C(=O)c3ccccc3)CC2)c1C,1,
COC(=O)[C@]12C[C@H](CC(=O)NCc3cccc(C(F)(F)F)c3)C(=O)N(Cc3ccc(Cl)cc3Cl)C1=C[C@H](COCc1ccccc1)O[C@@H]2C,-1,
COc1ccc(C(=O)NCCNc2ccc([N+](=O)[O-])cc2)cc1,3,
COC(=O)[C@@]12CCCCC=C1N(CCc1ccc(Cl)cc1)C(=O)[C@H]2CC(=O)NCC1CCCCC1,4,
Nc1nc2ncccc2cc1C(=O)c1c[nH]c2ccccc12,-1,
CC(OC(=O)CN1C(=O)c2ccccc2C1=O)C(=O)NC1CCCCC1 (stereo not given),14*,HuH7 TTR inh=-12;TTR act confirm=0
CCC(=O)N(c1ccccc1)C1CCN(C(=O)C(Cc2ccccc2)NC(C)=O)CC1 (stereo not given),-1,
Nc1c(C(=O)N2CCN(CCc3ccccc3)CC2)cnn1-c1ccccc1,-2,
CCOC(=O)C(NC(=O)c1ccccc1)(OCC1(CC)COC1)C(F)(F)F (stereo not given),-3,
CCC[C@H]1[C@@H](NC(=O)c2ccc(OC)cc2)CC[C@@]23CCCN2C(=O)CCC[C@@H]13,2,
COC(=O)[C@]12C[C@H](CC(=O)NCc3cccc4ccccc34)C(=O)N(Cc3ccccc3)C1=C[C@H](COCc1ccccc1)O[C@@H]2C,-1,
O=C(NCc1ccc(Cl)c(Cl)c1)O[C@H]1CC[C@@]23CCCN2C(=O)CCC[C@H]3C1,0,
COC(=O)[C@]12C[C@H](CC(=O)N3CCN(C(=O)C4CC4)CC3)C(=O)N(Cc3ccco3)C1=C[C@H](C1CCCC1)O[C@@H]2C,0,
COc1ccc2[nH]c(C(=O)N(Cc3ccccn3)Cc3ccccn3)cc2c1,1,
O=C(/C=C/[C@H]1O[C@@H](n2cnc3c(NC(=O)c4ccccc4)ncnc32)[C@H](O)[C@@H]1O)NCCc1c[nH]c2ccccc12,-1,
SMILES,TTR transcr act,others
COc1ccc(NC(=O)c2sccc2C)c([N+](=O)[O-])c1,4,
COc1cccc(OC)c1C(=O)OCC(=O)Nc1cccnc1Cl,-1,
CCCOc1ccc(-c2cc(C(C)=O)c3n(c2=O)CCC3)cc1,-3,
O=C(NCCc1nc2ccccc2[nH]1)/C(=C/c1ccco1)NC(=O)c1ccccc1Br,-1,
CC(C)(C)c1ccc(C(=O)Nc2cc(Cl)ccc2-c2nn[nH]n2)cc1,-3,
COc1ccccc1N(C(=O)c1snc(C(N)=O)c1N)C(C(=O)NCCC(C)C)c1ccco1 (stereo not given),-1,
CCCCNC(=O)C1(C)CCCCN1C(=O)c1cncc(Br)c1 (stereo not given),2,
COc1ccccc1OCCN1C(=O)S/C(=C\c2ccco2)C1=O,10*,HuH7 TTR inh=-13;TTR act confirm=0
Cc1cccc(C(=O)Nc2c(C(=O)N(C)C)cnn2-c2ccccc2)c1,11*,HuH7 TTR inh=-13;TTR act confirm=-1
COc1cc(CCN(C(=O)c2cc3ccccc3[nH]2)C(C)c2nc3ccccc3[nH]2)cc(OC)c1 (stereo not given),13*,HuH7 TTR inh=-22;TTR act confirm=0
CC(=O)N/C(=C\c1ccccc1)C(=O)OCC(=O)NC(=O)c1ccccc1,15*,HuH7 TTR inh=3;TTR act confirm=1
Cc1cc(-c2ccccc2)nc(Oc2ccc(C(C)(C)C)cc2)c1S(C)(=O)=O,-2,
C=CCN1C/C(=C/c2ccccc2)N2C(=O)CC(c3ccccc3)N=C12 (stereo not given),11*,HuH7 TTR inh=-18;TTR act confirm=1
COc1ccc(/C=C(\C#N)C(=O)OCCNC(=O)c2ccncc2)cc1,6,
Cc1cccc(CN2CCN(C3CN(C4CCCCC4)S(=O)(=O)C3)CC2)c1 (stereo not given),6,
S=C(NCc1cccs1)Nc1cccc2ccccc12,1,
COC(=O)[C@]12C[C@H](CC(=O)N3CCN(C(=O)c4ccco4)CC3)C(=O)N(CCc3ccc(OC)c(OC)c3)C1=C[C@H](C(C)C)O[C@@H]2C1CC1,1,
CC(C)(C)OC(=O)NCc1cc2c(cc1/C=C/S(=O)(=O)NCc1ccc(F)cc1)OCO2,1,
CCOc1ccc(OCC)c(NC(=O)C2CCCN(c3ncccn3)C2)c1 (stereo not given),-1,
Cc1ccc(OCC(=O)NC(=S)Nc2cccc(NC(=O)c3ccccc3)c2)cc1,-1,
CCOC(=O)[C@@]12CCC3=C1N(CCC3)C(=O)[C@H](CC(=O)N1CCN(C(=O)C3CC3)CC1)C2,-1,
COC(=O)[C@]12C[C@H](CC(=O)NCc3ccc(OC)c(OC)c3)C(=O)N(Cc3ccccc3)C1=C[C@H](COCc1ccccc1)O[C@@H]2C,2,
O=C(c1ccco1)N1CCN(C2CC(=O)N(c3ccc(F)c(Cl)c3)C2=O)CC1 (stereo not given),10*,HuH7 TTR inh=-1;TTR act confirm=0
CC(C)CNC(=O)OCc1cn(Cc2cccc(C(F)(F)F)c2)nn1,1,
CCOc1cc(CNC2CCCC2)ccc1OCc1ccccc1Cl,0,
SMILES,TTR transcr act,others
O=C1Nc2ccccc2O/C1=C\c1ccccc1Br,-1,
CCCCn1nc2cc(C(=O)N[C@H](C)C3CCCCC3)ccc2c1OCC,12*,HuH7 TTR inh=-6;TTR act confirm=0
CCOC(=O)[C@]12CCCC3=C1N(CCC3)C(=O)[C@@H](CC(=O)N1CCC(c3ccccc3)CC1)C2,0,
CCCC1CCC2(CC1)CCC2OC(=O)Nc1ccc2c(c1)OCO2 (stereo not given),1,
Cn1c(NC(=O)c2ccc(Cl)s2)cc(=O)n(C)c1=O,-1,
O=C(CCCC1=NS(=O)(=O)c2ccccc2N1)N1CCN(c2ccc([N+](=O)[O-])cc2)CC1,9.7*,HuH7 TTR inh=-13;TTR act confirm=-1
CCN(CC(=O)NC(C)C)Cc1nc2sc3c(c2c(=O)[nH]1)CCC3,13*,HuH7 TTR inh=-20;TTR act confirm=-1
O=S(=O)(c1ccc(SCCOc2ccc(Cl)cc2)nc1)N1CCCC1,21*,HuH7 TTR inh=7;TTR act confirm=-1
CCCCCCC(=O)NC1CCCCN(Cc2ccc(Cl)cc2)C1=O (stereo not given),0,
CCOc1cc(C(=O)NCCCNC(=O)c2cc(OCC)c(OCC)c(OCC)c2)cc(OCC)c1OCC,12*,HuH7 TTR inh=-29;TTR act confirm=0
Cc1c(C(O)(c2ccccc2)c2ccccc2)[n+]2ccccc2n1C,1,
CC/C(=N\NC(=O)Cc1ccc(Br)cc1)c1cccs1,42*,HuH7 TTR inh=-29;TTR act confirm=0
COc1cc(C(=O)NCCc2ccc(S(N)(=O)=O)cc2)ccc1OCc1c(C)noc1C,3,
COC(=O)C[C@H]1CC[C@@H]2[C@H](COc3ccc(NC(=O)c4cccc(F)c4)cc3C(=O)N2C)O1,-1,
O=C(CCN1CCOCC1)c1ccccc1,-2,
CC1C(=O)N(Cc2cn(CCC3OCCO3)nn2)CCS(=O)(=O)N1Cc1ccc(-c2ccc(F)cc2)cc1 (stereo not given),-1,
COC[C@H]1CCCN1c1ccc2c(c1)O[C@@H]1CCN(C1)S2(=O)=O,1,

# Screening results: PubChem, The Scripps Research Institute Molecular Screening Center
